Assay results: PubChem BioAssay (NCI)
About 79,000 compounds went through this panel and 15% of them were active in at least one assay; those are over-represented in the sample as a whole. Activity calls are given as the source filed them. Cut-off read from the data, not from the text of the source: active = growth inhibition above about 70%; inactive = the rest.

What was measured:
[1] = NCI Yeast Anticancer Drug Screen. Data for the rad52 strain (AID 147);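 note: 0% = growth of vehicle-treated control cultures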; settings: S. cerevisiae rad52 mutant growth inhibition, active compounds read high
Method in brief: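 Genetically altered yeast (DNA damage repair defect) treated with compound; inhibition calculated relative to vehicle.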

[2] = NCI Yeast Anticancer Drug Screen. Data for the wt1 strain (AID 149);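 note: 0% = growth of vehicle-treated wt1 cultures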; settings: S. cerevisiae wt1 strain (SPY 50644) growth inhibition, active compounds read high
Method in brief: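 The wt1 strain was treated with compounds, and growth was compared with vehicle-treated cultures to give inhibition.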

[3] = NCI Yeast Anticancer Drug Screen. Data for the rad50EPP+ strain (AID 151);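 note: 0% = growth of vehicle-treated control cultures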; settings: S. cerevisiae rad50 mutant strain, active compounds read high
Method in brief: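 Strain rad50EPP+; compound exposure; % growth inhibition vs vehicle.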

[4] = NCI Yeast Anticancer Drug Screen. Data for the mgt1 strain (AID 153); settings: S. cerevisiae mgt1 mutant growth inhibition, active compounds read high
Method in brief: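 Read-out: yeast growth inhibition vs vehicle control. Strain mgt1, drawn from a panel altered in DNA damage repair or cell cycle control.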

[5] = NCI Yeast Anticancer Drug Screen. Data for the rad50 strain (AID 155);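 note: 0% = growth of vehicle-only cultures of the same strain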; settings: S. cerevisiae rad50 strain growth inhibition, active compounds read high
Method in brief: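 Cells are treated with compound, grown, and their growth is then scored against vehicle-only cultures of the same repair-deficient yeast strain.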

[6] = NCI Yeast Anticancer Drug Screen. Data for the mec2-1 strain (AID 157); settings: S. cerevisiae mec2-1 strain, active compounds read high
Method in brief: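 Cells of the genetically defined mec2-1 yeast strain are incubated with test compound. Inhibition of growth is calculated against vehicle-treated controls.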

[7] = NCI Yeast Anticancer Drug Screen. Data for the rad14 strain (AID 159);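 note: 0% = growth of vehicle-treated control cultures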; settings: S. cerevisiae rad14 strain growth inhibition, active compounds read high
Method in brief: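 Readout: yeast growth inhibition, referenced to vehicle-only cultures. Strain bears a defined alteration in DNA damage repair.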

[8] = NCI Yeast Anticancer Drug Screen. Data for the sgs1 mgt1 strain (AID 161);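 note: 0% = growth of cultures given vehicle only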; settings: S. cerevisiae sgs1 mgt1 strain, active compounds read high
Method in brief: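 Inhibition of yeast growth, normalised to vehicle-treated controls, is reported for a strain bearing genetic alterations in DNA damage repair.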

[9] = NCI Yeast Anticancer Drug Screen. Data for the CLN2oe strain (AID 163);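 note: 0% = growth of vehicle-only control cultures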; settings: S. cerevisiae CLN2oe strain, active compounds read high
Method in brief: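 Strain altered in cell-cycle control, incubated with compound; growth compared to solvent-treated controls.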

[10] = NCI Yeast Anticancer Drug Screen. Data for the cln2 rad14 strain (AID 165);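 note: 0% = growth equal to vehicle treated cultures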; settings: S. cerevisiae cln2 rad14 strain, active compounds read high
Method in brief: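 The screen exposed genetically defined yeast (cln2 rad14) to test compounds and scored growth inhibition relative to vehicle-treated controls.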

[11] = NCI Yeast Anticancer Drug Screen. Data for the bub3 strain (AID 167); settings: S. cerevisiae bub3 mutant strain, active compounds read high
Method in brief: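 Part of a panel of yeast mutants defective in DNA damage repair or cell cycle regulation. Each strain is grown with compound, and inhibition is calculated relative to solvent-treated cultures.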

[12] = NCI Yeast Anticancer Drug Screen. Data for the wt2 strain (AID 169);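 note: 0% = growth of vehicle-treated yeast cultures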; settings: S. cerevisiae wt2 strain growth inhibition, active compounds read high
Method in brief: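 Steps: yeast strain treated with compound; growth recorded; inhibition calculated relative to cultures given vehicle alone.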

[13] = NCI Yeast Anticancer Drug Screen. Data for the mlh1 strain (AID 171);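 note: 0% = growth of vehicle-treated control cultures of the same strain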; settings: S. cerevisiae mlh1 strain growth inhibition, active compounds read high
Method in brief: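 Yeast screen: mutant strain plus compound, growth scored against vehicle control wells.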

[14] = NCI Yeast Anticancer Drug Screen. Data for the mlh1 rad18 strain (AID 175); settings: S. cerevisiae mlh1 rad18 strain growth inhibition, active compounds read high
Method in brief: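 Compound-treated yeast growth, normalised to vehicle controls. Strain bears defined DNA repair mutations.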

[15] = NCI Yeast Anticancer Drug Screen. Data for the rad18 strain (AID 177); settings: S. cerevisiae rad18 mutant growth inhibition, active compounds read high
Method in brief: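 Inhibition values reflect reduced yeast growth compared with vehicle-treated controls, using a strain engineered with a DNA damage repair defect.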

[16] = NCI Yeast Anticancer Drug Screen. Data for the sgs1 strain (AID 173);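 note: 0% = growth of vehicle-only control cultures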; settings: S. cerevisiae sgs1 mutant, active compounds read high
Method in brief: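 Inhibition of yeast growth served as the measure. The mutant strain was treated with each compound, and growth was normalised to cultures receiving vehicle alone.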

[17] = at 5.0 µM (retest, dose inferred, filed as 0.5)
[18] = at 50.0 µM (retest, dose inferred, filed as 5.0)

Measured: growth inhibition

O=C1C=C(CN(CCCl)CCCl)C(=O)C=C1CN(CCCl)CCCl
active: [14]; at 50.0 µM 73.6% | [15]; at 33.0 µM 86% | [15]; at 100.0 µM 90%
inactive: [1]; at 1.2 µM 0% | [1]; at 3.7 µM 0% | [1]; at 11.0 µM 4% | [1]; at 33.0 µM 14% | [1]; at 100.0 µM 46% | [2]; at 1.2 µM -3% | [2]; at 3.7 µM 0% | [2]; at 11.0 µM 1% | [2]; at 33.0 µM 3% | [2]; at 100.0 µM 4% | [3]; at 1.2 µM 1% | [3]; at 3.7 µM -2% | [3]; at 11.0 µM 0% | [3]; at 33.0 µM 3% | [3]; at 100.0 µM 13% | [4]; at 1.2 µM -5% | [4]; at 3.7 µM 0% | [4]; at 11.0 µM -1% | [4]; at 33.0 µM -1% | [4]; at 100.0 µM 0% | [5]; at 1.2 µM -1% | [5]; at 3.7 µM -1% | [5]; [17] 1% | [5]; at 11.0 µM 0% | [5]; at 33.0 µM 12% | [5]; [18] 32% | [5]; at 50.0 µM 14.8% | [5]; at 100.0 µM 35% | [6]; at 1.2 µM -5% | [6]; at 3.7 µM -8% | [6]; [17] 0% | [6]; at 11.0 µM -3% | [6]; at 33.0 µM 3% | [6]; [18] 12% | [6]; at 50.0 µM 26.1% | [6]; at 100.0 µM 15% | [7]; at 1.2 µM 1% | [7]; at 3.7 µM 4% | [7]; at 11.0 µM 9% | [7]; at 33.0 µM 28% | [7]; at 100.0 µM 61% | [8]; [17] -2% | [8]; [18] 24% | [8]; at 50.0 µM 35.2% | [9]; at 1.2 µM -7% | [9]; at 3.7 µM -8% | [9]; at 11.0 µM -11% | [9]; at 33.0 µM -7% | [9]; at 100.0 µM -12% | [10]; [17] -3% | [10]; [18] 8% | [10]; at 50.0 µM 7.6% | [11]; at 1.2 µM -2% | [11]; at 3.7 µM -6% | [11]; [17] -1% | [11]; at 11.0 µM -7% | [11]; at 33.0 µM -6% | [11]; [18] 8% | [11]; at 50.0 µM 1.95% | [11]; at 100.0 µM -9% | [12]; at 1.2 µM 0% | [12]; at 3.7 µM -3% | [12]; at 11.0 µM -1% | [12]; at 33.0 µM -1% | [12]; at 100.0 µM 4% | [13]; at 1.2 µM -1% | [13]; at 3.7 µM -1% | [13]; at 11.0 µM -1% | [13]; at 33.0 µM 2% | [13]; at 100.0 µM 6% | [14]; [17] 2% | [14]; [18] 36% | [15]; at 1.2 µM 4% | [15]; at 3.7 µM 13% | [15]; at 11.0 µM 29%

O=C1NC(=S)NC(=O)C1=Cc1ccc([N+](=O)[O-])o1
inactive: [1]; at 1.2 µM -50% | [1]; at 3.7 µM -58% | [1]; at 11.0 µM -6% | [1]; at 33.0 µM 57% | [2]; at 1.2 µM -18% | [2]; at 3.7 µM -4% | [2]; at 11.0 µM -1% | [2]; at 33.0 µM -1% | [2]; at 100.0 µM 6% | [3]; at 1.2 µM 11% | [3]; at 3.7 µM 23% | [3]; at 11.0 µM 61% | [4]; at 1.2 µM 15% | [4]; at 3.7 µM 20% | [4]; at 11.0 µM 41% | [4]; at 33.0 µM 58% | [5]; at 1.2 µM 12% | [5]; at 3.7 µM 17% | [5]; [17] 25% | [5]; at 11.0 µM 36% | [5]; at 33.0 µM 66% | [5]; [18] 69% | [6]; at 1.2 µM -16% | [6]; at 3.7 µM -20% | [6]; [17] -19% | [6]; at 11.0 µM -12% | [6]; at 33.0 µM 0% | [6]; [18] -4% | [6]; at 50.0 µM 3.2% | [7]; at 1.2 µM 5% | [7]; at 3.7 µM -10% | [7]; at 11.0 µM -7% | [7]; at 33.0 µM 16% | [7]; at 100.0 µM 36% | [8]; [17] 1% | [8]; [18] 36% | [8]; at 50.0 µM 48% | [9]; at 1.2 µM 9% | [9]; at 3.7 µM -1% | [9]; at 11.0 µM 5% | [9]; at 33.0 µM -9% | [10]; [17] 16% | [10]; [18] 35% | [10]; at 50.0 µM 16.7% | [11]; at 1.2 µM 11% | [11]; at 3.7 µM -9% | [11]; [17] 2% | [11]; at 11.0 µM -24% | [11]; at 33.0 µM -28% | [11]; [18] 10% | [11]; at 50.0 µM 4.45% | [11]; at 100.0 µM 53% | [13]; at 1.2 µM 15% | [13]; at 3.7 µM 33% | [13]; at 11.0 µM 21% | [13]; at 33.0 µM 41% | [16]; at 1.2 µM -11% | [16]; at 3.7 µM 2% | [16]; at 11.0 µM 10% | [16]; at 33.0 µM 32% | [16]; at 100.0 µM 54% | [14]; [17] -15% | [14]; [18] 2% | [14]; at 50.0 µM 64% | [15]; at 1.2 µM 21% | [15]; at 3.7 µM 16% | [15]; at 11.0 µM 57%
active: [1]; at 100.0 µM 85% | [3]; at 33.0 µM 87% | [3]; at 100.0 µM 92% | [4]; at 100.0 µM 79% | [5]; at 50.0 µM 77.6% | [5]; at 100.0 µM 87% | [6]; at 100.0 µM 87% | [9]; at 100.0 µM 82% | [13]; at 100.0 µM 81% | [15]; at 33.0 µM 83% | [15]; at 100.0 µM 92%
